Reference: PubChem BioAssay AID504582 (Broad Institute, 2011)
In all, about 340,000 compounds went through this assay and about 2,300 (0.68%) were called active. Only a selection was taken, and actives are over-represented in it overall. Values without a mark were called inactive. Cut-off read from the data, not from the text of the source: active = growth rescue above about 28% (passing the limit was not always enough); inconclusive = no clear call, values can overlap the other calls.

Test: rescue of yeast from PfHsp40 toxicity, primary screen, S. cerevisiae, ATP luminescence (AID 504582);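 note: yeast W303a lacking pdr1 and pdr3 grown in galactose medium; growth measured after three days at 30 °C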
Settings: S. cerevisiae expressing PfHsp40, growth rescue, at 12.5 µM, hits give high values

Row | Structure (SMILES) | growth rescue
1 | O=C(NNC(=S)NC(=O)c1cn(-c2ccccc2)nc1-c1ccccc1)c1ccncc1 | 117% (active)
2 | CCCCCN1CC(O)=C(c2ccccc2)C1=N | 1.8%
3 | CSc1ccc(/C=N/NC(=O)c2cccc(Cl)c2)cc1 | 40.3% (active)
4 | COc1ccc(OCC(O)CN(C)C(=O)C(C)Oc2ccccc2)cc1 (centres undefined) | -0.614%
5 | Oc1ccc(-c2nnc(Nc3ccccc3)c3ccccc23)cc1 | -0.3%
6 | CC(=O)N(OCc1ccc(OC(C)C)c(Cl)c1)C(C)=O | -0.894%
7 | O=C(NN=Cc1ccccc1)c1ccccc1 | 0.391%
8 | CCC/C(=N\O)c1c[nH]c2ccccc12 | 0.247%
9 | Cc1ccc(-c2nn(-c3ccccc3)cc2C(=O)NC2CCC(O)CC2)cc1 (centres undefined) | -0.972%
10 | CC(C)C[C@@H](N)c1nnc(SCC(=O)c2ccc(Cl)cc2)o1 | -0.522%
11 | Cn1c(CC2Sc3ccccc3NC2=O)nnc1SCC(=O)c1ccc(Cl)cc1 (centres undefined) | -0.256%
12 | CNC(=S)N1CCC(NC(=O)C(Cc2ccc(F)cc2)NC(C)=O)CC1 (centres undefined) | -1.81%
13 | O=C1C(C=NCC2CCCO2)=C(O)c2ccccc21 (centres undefined) | 0.444%
14 | O=C(CSc1ccc(-c2ccc(-n3cccn3)cc2)nn1)Nc1ccc([N+](=O)[O-])cc1 | 0.191%
15 | CCC(=O)Nc1nc(C)c(C(=O)Nc2cccc(Cl)c2)s1 | 68.4% (active)
16 | Cc1cc(NC(=O)CSCc2nc(-c3cccc(Cl)c3)oc2C)no1 | -0.561%
17 | CC(=O)Nc1nc(N(C)C)nc(N(C)C)n1 | 1.85%
18 | O=C1C2(Cl)C3(Cl)C4(Cl)C(Cl)(Cl)C5(Cl)C3(Cl)C1(Cl)C5(Cl)C24Cl (centres undefined) | 78.8% (active)
19 | COc1ccc(NC(=O)N2CCCC2C(=O)NCc2ccccc2Cl)cc1 (centres undefined) | -2.16%
20 | N#Cc1c(C(F)(F)F)cc(-c2cccs2)nc1N1CCCCC1 | -0.0675%
21 | COC(=O)c1nc(NC(=O)c2ccc(C(C)(C)C)cc2)n[nH]1 | 0.045%
22 | O=S(=O)(c1ccc(Br)cc1)n1ccc2ccccc21 | 17.1%
23 | CCc1cc(C(N)=O)c(NC(=O)c2ccc(OC)cc2)s1 | 648% (active)

Row | Structure (SMILES) | growth rescue
24 | CCN(CC)C(=O)COc1coc(CN2CCN(Cc3ccccc3)CC2)cc1=O | -0.869%
25 | CC(=O)c1ccc(OCC(O)CN2CCN(S(=O)(=O)c3cccc(Br)c3)CC2)cc1 (centres undefined) | 26.4% (active)
26 | O=C(O)c1ccc(N/N=C/c2cn(-c3ccccc3)nc2-c2cccs2)cc1 | 0.668%
27 | C=CCN1CC(C)/C(=N\O)CC1C (centres undefined) | -0.962%
28 | Cc1nc(Cl)c(C#N)c2c1CCCC2 | 0.263%
29 | O=C(N/N=C/c1sc(N2CCCCC2)nc1-c1cccs1)c1cccnc1 | 140% (active)
30 | O=c1[nH]c2cccnc2n(CCNc2ncc(C(F)(F)F)cc2Cl)c1=O | -1.76%
31 | COc1ccc2[nH]c(C(=O)N3CCN(C)CC3)c(C)c2c1 | -0.899%
32 | Cc1ccc2nc(C)c3c(c2c1)N(c1ccccc1)CC3 | -0.127%
33 | CC[C@]1(O)C[C@@H]2CN(CCc3c([nH]c4ccccc34)[C@@](C(=O)OC)(c3cc4c(cc3OC)N(C)[C@H]3[C@@](O)(C(=O)OC)[C@H](OC(C)=O)[C@]5(CC)C=CCN6CC[C@]43[C@@H]65)C2)C1 | -2.2%
34 | Cc1ccc(C(=O)OC2CCCN(C)C2)cc1 (centres undefined) | -1.37%
35 | Cc1ccc2c(c1)N(CC(=O)N1CCOCC1)C(=O)CO2 | -0.417%
36 | CCOC(=O)N1CCN(C(=O)C(=O)Nc2sc3c(c2C#N)CC(C)(C)OC3)CC1 | -1.13%
37 | COCc1c(N)c(C)nc(Cl)c1C#N | 51% (active)
38 | CCCNC(=O)CSc1nc(Cc2ccccc2)nc2ccccc12 | 1.34%
39 | CCOC(=O)c1csc(CCNC(=O)c2oc3c(Cl)cc(C)cc3c2C)n1 | -0.607%
40 | NC(=O)C1CCN(C(=O)c2cn(-c3ccccc3)nc2-c2cccnc2)CC1 | -1.23%
41 | CN(C)C=NC(=O)c1cccn1-c1ncc(C(F)(F)F)cc1Cl | -0.737%
42 | CCc1cc2c(=O)c(-c3ccon3)c(N)oc2cc1OC | -0.783%
43 | Cc1ccc(C)c(C(=O)N2CCC(n3nccc3NC(=O)C3CC3)CC2)c1 | -0.915%
44 | Cc1cccnc1NC(=O)Cn1c(=O)oc2ccccc21 | 0.888%
45 | CC1(C)C=Cc2c(ccc3c2OC[C@@H](c2ccc(O)cc2O)C3)O1 | 232% (active)
46 | CCN([C@H](CO)C(C)C)S(=O)(=O)c1ccccc1Br | -0.487%

Row | Structure (SMILES) | growth rescue
47 | O=C(Nc1cccc([N+](=O)[O-])c1)Nn1cnnc1 | 0.084%
48 | COc1cc(/C=N/O)cc(Br)c1OCc1cccc(Cl)c1 | 157% (active)
49 | COc1ccc(NS(=O)(=O)c2ccc(NC(=S)NC(=O)/C=C/c3ccc(C)cc3)cc2)nn1 | -1.55%
50 | COc1cccc(-n2c(SCC(=O)c3c[nH]c4ccccc34)nc3ccccc3c2=O)c1 | -1.82%
51 | CCOC(=O)c1ccc(N2C(=O)CC(N3CCN(C(=O)c4ccccc4)CC3)C2=O)cc1 (centres undefined) | 53.1% (active)
52 | COC(=O)[C@@H]1C[C@@]2(O)[C@H](O)[C@H](O)[C@H](O)C[C@H]2N1Cc1ccc(C)s1 | -1.59%
53 | O=S(=O)(c1ccc(OCC(O)CN2CCN(c3ccccc3Cl)CC2)cc1)N1CCOCC1 (centres undefined) | 2.31%
54 | COC(=O)C1(C)NC(c2ccccc2OC)C2C(=O)N(c3ccccc3)C(=O)C21 (centres undefined) | -1.44%
55 | O=C(CCC(=O)N1CCCC1)Nc1ccc([N+](=O)[O-])cc1 | -0.401%
56 | O=C1c2ccccc2C2=Nc3ccccc3SC(c3ccccc3F)C12 (centres undefined) | 152% (active)
57 | COc1ccccc1/C=C1\SC(=O)N(CCC(=O)N(C)C2CCS(=O)(=O)C2)C1=O (centres undefined) | -0.442%
58 | C#CCOCCOCCOCCNc1nc(N2CCN(C(=O)CCCCCCCCCCNC(=O)[C@H]([C@@H](C)CC)n3cc(CCCCN=C(N)N)nn3)CC2)nc(N2CCN(C(=O)CCCCCCCCCCNC(=O)[C@H](CO)n3cc(CCCSC)nn3)CC2)n1 | 29.5% (active)
59 | CC/C(=C\c1ccc(Cl)cc1)c1ccncc1 | 0.0255%
60 | Nc1cc(N)nc(SCc2ccc(Cl)cc2)n1 | 0.722%
61 | O=[N+]([O-])/C=C1\CCCCCN1 | 0.302%
62 | CCOC(=O)CNC(=O)CSc1ncccc1-c1nc2ccccc2[nH]1 | 0.257%
63 | O=C(Nc1ccccc1C(=O)O)c1cc(S(=O)(=O)N2CCCCC2)cs1 | 0.561%
64 | O=C(Cn1cnc2c(nnn2-c2ccccc2)c1=O)N1CCC(Cc2ccccc2)CC1 | -0.205%
65 | CC(C)NC(=O)N1CCN(c2ccncc2S(=O)(=O)N2CCCCC2)CC1 | -0.643%
66 | Oc1c(C(c2ccccn2)N2CCOCC2)ccc2cccnc12 (centres undefined) | 457% (active)
67 | Cc1cccc(N2C(=O)c3ccc(C(=O)Nc4cccc(C(=O)O)c4)cc3C2=O)c1 | -0.247%
68 | COc1ccc(CS(=O)/C(Cl)=C(/Cl)C(=O)Nc2ccc(OC)nc2)cc1 (centres undefined) | 81.6% (active)
69 | CCOc1ccc(-c2nc(N)ncc2-c2ccccc2OC)c(O)c1 | 1.96%

Row | Structure (SMILES) | growth rescue
70 | O=C(COC(=O)CCOc1ccccc1)Nc1cc(S(=O)(=O)N2CCCCC2)ccc1Cl | 1.68%
71 | Cc1nc(C(=O)N2CCCC(C(=O)c3ccc(Cl)cc3)C2)cs1 (centres undefined) | -0.97%
72 | O=C(c1noc2c1CCCC2)N1CCc2ccccc2C1 | -0.161%
73 | Cc1c(NS(=O)(=O)c2cc(C(=O)NCCc3ccc(F)cc3)cc(Cl)c2Cl)c(=O)n(-c2ccccc2)n1C | -0.709%
74 | Cn1c(=O)n(C)c2cc(C(=O)Nc3ccc(Br)cc3)ccc21 | -1.51%
75 | Cc1ccccc1NC(=O)C1CCCN(C(=O)NCc2ccccc2)C1 (centres undefined) | -1.16%
76 | Cc1cc(Cl)nc(NC(=O)Nc2cccc(Cl)c2)n1 | -0.042%
77 | O=C(NNC(=O)c1ccccc1O)c1ccccc1O | 68% (active)
78 | COc1ccc(N(C)S(=O)(=O)c2ccc3c(c2)CC(C)N3C(=O)C2CC2)c(OC)c1 (centres undefined) | 2.19%
79 | CC(C)(C)c1ccc(OC2=CS(=O)(=O)c3ccccc32)cc1 | 6.99%
80 | C#CCOCCOCCOCCNc1nc(N2CCN(C(=O)[C@H](C(C)C)n3cc(CCO)nn3)CC2)nc(N2CCN(C(=O)[C@H](C(C)C)n3cc(CCO)nn3)CC2)n1 | -2.28%
81 | CC(C)(C)NC(=O)c1ccc(Cn2cc(C(F)(F)F)ccc2=O)cc1 | -0.625%
82 | COc1cc(/C=C2\Oc3ccc(C#Cc4ccc(O)cc4)cc3C2=O)cc(OC)c1 | -1.52%
83 | S=C(NCCC1=CCCCC1)Nc1ccccc1 | 9.46%
84 | O=C1c2ccccc2C(=O)N1CCC#Cc1ccc2cc(C3(O)CCCCC3)oc(=O)c2c1 | 0.213%
85 | CSCCC(NC(=O)COc1ccccc1)C(=O)OCCOc1ccc(Br)cc1 (centres undefined) | -0.924%
86 | O=C(NNC(=O)c1cc(S(=O)(=O)N2CCCCC2)ccc1Cl)c1ccccc1O | 91.7% (active)
87 | CCc1ccc(C(=O)NNC(=O)C2CCN(c3ncnc4sc(C)c(C)c34)CC2)cc1 | 4.88%
88 | Cn1c(=O)n(C)c2cc(CNc3ccc(N4CCOCC4)c(C(=O)O)c3)ccc21 | -0.489%
89 | CC(Oc1ccc2ccccc2c1)C(=O)NNC(=S)NC(=O)c1ccco1 (centres undefined) | 58.8% (active)
